Reference: PubChem BioAssay (NCATS)
Results filed as inconclusive are left out. This is one part of the list. Activity calls are given as the source filed them. Unless noted, the call rests on the fitted dose curve; in most records, active means well fitted curve in the direction sought with a large enough effect; inconclusive means small, poorly fitted or top-dose-only effect, or another doubt; inactive means no such curve, though single readings can be large; an effect the other way counts as inactive or inconclusive.

Experiments:
[1] = target: Rap guanine nucleotide exchange factor 3 (Homo sapiens) (UniProt O95398); test: Confirmatory qHTS for agonist of cAMP-regulated guanine nucleotide exchange factor 3 (EPAC1) (AID 1645881); further: nearly all actives have a fitted effect of over 75% in size; further: potency means the concentration at half of the fitted maximal effect;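 on activation: EPAC1 catalysed release of BODIPY-GDP from Rap1B seen as fluorescence loss; 100% = effect of cAMP agonist control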
Chain of Rap guanine nucleotide exchange factor 3 (Homo sapiens) (O95398 whole entry, looked up): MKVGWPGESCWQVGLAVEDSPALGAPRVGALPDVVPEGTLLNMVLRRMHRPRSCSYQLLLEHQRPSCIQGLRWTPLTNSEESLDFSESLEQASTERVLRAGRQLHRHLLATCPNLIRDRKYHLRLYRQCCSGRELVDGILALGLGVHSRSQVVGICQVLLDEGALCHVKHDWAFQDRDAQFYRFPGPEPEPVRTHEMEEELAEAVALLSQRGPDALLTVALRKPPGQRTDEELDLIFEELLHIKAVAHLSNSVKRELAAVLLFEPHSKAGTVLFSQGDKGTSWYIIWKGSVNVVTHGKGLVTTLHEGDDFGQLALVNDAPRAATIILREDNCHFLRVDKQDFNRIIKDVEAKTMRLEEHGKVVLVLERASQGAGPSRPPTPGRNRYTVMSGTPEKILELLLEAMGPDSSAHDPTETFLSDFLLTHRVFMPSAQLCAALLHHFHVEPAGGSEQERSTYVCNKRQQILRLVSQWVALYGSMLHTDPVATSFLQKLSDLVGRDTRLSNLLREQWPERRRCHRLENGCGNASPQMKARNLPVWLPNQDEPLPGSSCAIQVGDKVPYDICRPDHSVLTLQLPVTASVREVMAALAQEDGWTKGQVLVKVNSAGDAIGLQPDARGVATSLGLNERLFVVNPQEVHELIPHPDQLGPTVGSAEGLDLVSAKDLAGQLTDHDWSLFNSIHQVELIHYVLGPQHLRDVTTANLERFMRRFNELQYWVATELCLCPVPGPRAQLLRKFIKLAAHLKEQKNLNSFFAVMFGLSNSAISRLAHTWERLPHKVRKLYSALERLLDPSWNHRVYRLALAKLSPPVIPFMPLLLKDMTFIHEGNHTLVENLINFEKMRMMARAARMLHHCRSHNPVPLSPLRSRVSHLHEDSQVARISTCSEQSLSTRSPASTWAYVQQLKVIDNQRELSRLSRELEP

[2] = target: Rap guanine nucleotide exchange factor 4 (Homo sapiens) (UniProt Q8WZA2); test: Confirmatory qHTS for agonist of cAMP-regulated guanine nucleotide exchange factor 4 (EPAC2) (AID 1645884);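 further: nucleotide exchange releases bodipy-GDP from Rap1 and this lowers its fluorescence; nearly all actives have a fitted effect of over 65% in size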; further: potency means the concentration at half of the fitted maximal effect; on activation: on the % scale 0 is the no-effect control and ±100 the full control effect
Chain of Rap guanine nucleotide exchange factor 4 (Homo sapiens) (Q8WZA2 whole entry, looked up): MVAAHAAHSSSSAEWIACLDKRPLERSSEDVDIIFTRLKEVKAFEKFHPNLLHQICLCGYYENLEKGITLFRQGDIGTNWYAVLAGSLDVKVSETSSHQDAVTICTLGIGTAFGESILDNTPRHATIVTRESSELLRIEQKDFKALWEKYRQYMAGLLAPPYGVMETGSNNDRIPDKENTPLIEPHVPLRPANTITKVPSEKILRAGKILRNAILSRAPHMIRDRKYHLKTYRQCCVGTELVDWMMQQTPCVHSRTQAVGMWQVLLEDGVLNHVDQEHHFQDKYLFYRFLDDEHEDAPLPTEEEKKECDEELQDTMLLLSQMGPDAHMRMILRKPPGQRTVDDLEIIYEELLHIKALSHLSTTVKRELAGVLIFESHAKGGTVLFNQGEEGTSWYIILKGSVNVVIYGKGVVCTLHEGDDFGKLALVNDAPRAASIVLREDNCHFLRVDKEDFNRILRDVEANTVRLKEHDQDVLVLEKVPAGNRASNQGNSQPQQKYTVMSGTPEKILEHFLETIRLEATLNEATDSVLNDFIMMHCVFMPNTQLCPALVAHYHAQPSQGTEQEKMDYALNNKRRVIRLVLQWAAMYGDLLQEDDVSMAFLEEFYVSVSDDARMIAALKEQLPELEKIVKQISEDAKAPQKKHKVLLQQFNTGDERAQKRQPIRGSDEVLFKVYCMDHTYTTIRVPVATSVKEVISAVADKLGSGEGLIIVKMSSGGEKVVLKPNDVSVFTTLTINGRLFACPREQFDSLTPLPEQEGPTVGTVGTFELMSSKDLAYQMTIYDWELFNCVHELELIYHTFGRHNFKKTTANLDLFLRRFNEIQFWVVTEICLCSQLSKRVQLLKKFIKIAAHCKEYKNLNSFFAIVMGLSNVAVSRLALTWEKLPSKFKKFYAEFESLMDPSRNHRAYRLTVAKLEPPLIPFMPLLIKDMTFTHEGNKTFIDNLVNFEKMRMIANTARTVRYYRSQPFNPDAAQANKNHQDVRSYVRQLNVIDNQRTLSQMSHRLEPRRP

[3] = target: Rap guanine nucleotide exchange factor 3 (Homo sapiens) (UniProt O95398); test: Counterscreen qHTS for antagonist of cAMP-regulated guanine nucleotide exchange factor 3 (EPAC1) (AID 1645888);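 further: fluorescence loss as bound BODIPY-GDP is released from Rap1B; % of control where 0% means no effect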
How it was run: (§1)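 Measured: fluorescence of BODIPY-GDP bound to Rap1B, which falls as exchange proceeds. Conditions include 50 uM competing GDP, 5 and 30 min reads, and a later cAMP challenge for antagonist detection.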

[4] = target: Rap guanine nucleotide exchange factor 3 (Homo sapiens) (UniProt O95398); test: Counterscreen qHTS for agonist of cAMP-regulated guanine nucleotide exchange factor 3 (EPAC1) (AID 1645889); further: nearly all actives have a fitted effect of over 40% in size; further: potency means the concentration at half of the fitted maximal effect; on activation: % of control where 0% means no effect
How it was run: as §1

[5] = qHTS for Inhibitors of the vitamin D receptor (VDR): Hit Validation using a Texas Red Assay (AID 602201); further: potency means the concentration at half of the fitted maximal effect
How it was run: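 Fluorescence polarization (Ex 595/Em 615 nm) of Texas Red (7 nM) with 1.5 uM VDR-LBD and LG19078 (final concentrations). Compounds were incubated for 2 hours at room temperature.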

[6] = target: Tyrosyl-DNA phosphodiesterase 1 (Homo sapiens) (UniProt Q9NUW8); test: Confirmation Assay for Inhibitors of Tyrosyl-DNA Phosphodiesterase (TDP1) (AID 489007); details: recombinant human TDP1 enzymatic activity, dose-response; further: potency means the concentration at half of the fitted maximal effect; nearly all actives have a fitted effect of over 40% in size
Chain of Tyrosyl-DNA phosphodiesterase 1 (Homo sapiens) (Q9NUW8 whole entry, looked up): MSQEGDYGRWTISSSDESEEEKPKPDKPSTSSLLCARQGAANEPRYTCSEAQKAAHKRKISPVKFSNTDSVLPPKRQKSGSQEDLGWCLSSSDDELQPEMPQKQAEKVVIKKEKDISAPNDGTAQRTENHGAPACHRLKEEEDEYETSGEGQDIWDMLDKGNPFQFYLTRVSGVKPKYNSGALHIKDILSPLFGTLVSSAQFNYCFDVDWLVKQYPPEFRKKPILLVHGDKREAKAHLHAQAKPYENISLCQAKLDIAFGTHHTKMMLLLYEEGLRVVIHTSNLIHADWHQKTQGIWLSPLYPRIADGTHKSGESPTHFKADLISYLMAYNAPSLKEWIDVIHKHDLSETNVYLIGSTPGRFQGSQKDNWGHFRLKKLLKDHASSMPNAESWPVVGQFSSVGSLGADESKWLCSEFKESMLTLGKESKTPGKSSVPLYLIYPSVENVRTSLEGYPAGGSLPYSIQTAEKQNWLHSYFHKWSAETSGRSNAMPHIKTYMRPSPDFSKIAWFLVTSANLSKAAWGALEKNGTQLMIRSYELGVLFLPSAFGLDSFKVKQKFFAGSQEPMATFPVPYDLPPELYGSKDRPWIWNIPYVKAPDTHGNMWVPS
How it was run: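 Recombinant human Tdp1 (1 nM final), expressed in E. coli, preincubated 15 min with compound. Then 15 nM 5'-biotin/3'-phosphotyrosine-FITC DNA substrate added for 5 min at room temperature. AlphaScreen beads (10 ug/ml) added for 10 min; cleavage gives signal loss.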

[7] = qHTS Assay for Inhibitors of Fructose-1,6-bisphosphate Aldolase from Giardia Lamblia: Giardia lamblia growth inhibition (AID 2785); further: on the % scale 0 is the no-effect control and ±100 the full control effect; nearly all actives have a fitted effect of over 70% in size
How it was run: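 G. lamblia WB trophozoites (100 cells/well) in modified TYI-S-33 medium, pH 7.0, were exposed to pin-transferred compounds or DMSO for 48 h at 37C in sealed bags. Viability was read as ATPlite luminescence after 20 min at room temperature.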

[8] = qHTS Assay for Inhibitors of Fructose-1,6-bisphosphate Aldolase from Giardia Lamblia: Mammalian cellular toxicity (AID 2786);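 further: compound exposure lasted 48 h before reading; on the % scale 0 is the no-effect control and ±100 the full control effect; nearly all actives have a fitted effect of over 60% in size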
How it was run: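 Chinese hamster ovary cells (250/well, DMEM with 10% FBS and penicillin/streptomycin) were exposed to compounds for 48 h at 37 °C, 5% CO2. Viability was taken as cellular ATP content, read with ATPlite reagent after 20 min.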

[9] = target: Tumor susceptibility gene 101 protein (Homo sapiens) (UniProt Q99816); test: qHTS Assay for Iinhibitors of HIV-1 Budding by Blocking the Interaction of PTAP/TSG101: Hit Validation (AID 651600); further: potency means the concentration at half of the fitted maximal effect; nearly all actives have a fitted effect of over 70% in size
How it was run: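 Fluorescence polarization binding assay: Tsg101 binding domain (10 uM final) pre-dispensed with compounds, then FITC-labeled PTAP-motif peptide (50 nM final) added; 20 min at r.t. in HEPES pH 7.5 buffer with NaCl, Tween 20, EDTA, TCEP.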

[10] = target: Phosphoglycerate kinase, glycosomal (Trypanosoma brucei brucei) (UniProt P07378); test: qHTS for inhibitors of Phosphogylcerate Kinase: Hit Validation Screen (AID 686980); details: TbPGK coupled GAPDH assay, Kinase-Glo luminescence; further: potency means the concentration at half of the fitted maximal effect; nearly all actives have a fitted effect of over 65% in size
Chain of Phosphoglycerate kinase, glycosomal (Trypanosoma brucei brucei) (P07378 whole entry, looked up): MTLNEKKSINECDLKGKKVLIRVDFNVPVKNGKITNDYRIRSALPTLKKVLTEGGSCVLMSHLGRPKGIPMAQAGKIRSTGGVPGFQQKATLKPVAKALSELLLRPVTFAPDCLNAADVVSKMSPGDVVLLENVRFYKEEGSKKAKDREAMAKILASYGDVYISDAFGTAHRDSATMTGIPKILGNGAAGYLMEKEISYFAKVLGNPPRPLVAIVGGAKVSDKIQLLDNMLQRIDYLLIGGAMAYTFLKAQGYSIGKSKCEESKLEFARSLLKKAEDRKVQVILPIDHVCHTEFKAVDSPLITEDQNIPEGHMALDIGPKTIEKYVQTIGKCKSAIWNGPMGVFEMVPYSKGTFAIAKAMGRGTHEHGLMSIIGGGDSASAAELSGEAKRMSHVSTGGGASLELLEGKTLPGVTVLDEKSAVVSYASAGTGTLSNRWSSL
How it was run: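 Luminescent ATP detection (Kinase-Glo Plus) follows a 60-minute room-temperature incubation, with wells lacking PGK as controls. Buffer: 100 mM TEA (pH 7.6), 5 mM MgCl2, 0.01% Tween-20. Coupling enzyme GAPDH (100 nM final) supplies unstable 1,3-BPG in-well.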

[11] = target: DNA polymerase iota (Homo sapiens) (UniProt Q9UNA4); test: qHTS for Inhibitors of Polymerase Iota: Confirmatory Assay for Cherry-picked Compounds (AID 720496); details: Pol iota primer extension, TAMRA/BHQ fluorescence; further: potency means the concentration at half of the fitted maximal effect
Chain of DNA polymerase iota (Homo sapiens) (Q9UNA4 whole entry, looked up): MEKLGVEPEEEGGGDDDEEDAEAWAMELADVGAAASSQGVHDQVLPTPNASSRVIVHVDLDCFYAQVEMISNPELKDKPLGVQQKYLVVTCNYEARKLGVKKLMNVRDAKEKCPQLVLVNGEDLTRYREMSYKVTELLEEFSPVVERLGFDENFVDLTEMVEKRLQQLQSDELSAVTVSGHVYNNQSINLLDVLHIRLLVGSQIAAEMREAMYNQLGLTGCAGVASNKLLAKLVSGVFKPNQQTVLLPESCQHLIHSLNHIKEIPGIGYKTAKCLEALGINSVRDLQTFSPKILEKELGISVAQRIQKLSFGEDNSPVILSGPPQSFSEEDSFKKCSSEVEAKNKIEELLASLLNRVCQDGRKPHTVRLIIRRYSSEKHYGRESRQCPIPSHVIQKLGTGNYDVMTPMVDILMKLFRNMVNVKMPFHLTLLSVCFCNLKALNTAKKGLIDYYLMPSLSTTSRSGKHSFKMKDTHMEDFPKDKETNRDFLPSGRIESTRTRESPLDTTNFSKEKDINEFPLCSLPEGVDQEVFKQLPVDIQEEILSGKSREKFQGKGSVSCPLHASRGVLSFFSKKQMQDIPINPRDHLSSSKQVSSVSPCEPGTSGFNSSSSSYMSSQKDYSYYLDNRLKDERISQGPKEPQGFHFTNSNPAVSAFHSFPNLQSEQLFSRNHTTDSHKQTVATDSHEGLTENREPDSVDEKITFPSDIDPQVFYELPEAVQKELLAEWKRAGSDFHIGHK
How it was run: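 Buffer-only wells, without enzyme, serve as negative control. Test wells hold 10 nM Pol iota preincubated 15 min with compound before 50 nM final fluorogenic DNA substrate is added; signal is read at 0 and 10 min.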

[12] = target: Flap endonuclease 1 (Homo sapiens) (UniProt P39748); test: qHTS Assay for the Inhibitors of FEN1: Confirmatory Assay for Cherry-picked Compounds (AID 720498); details: FEN1 flap cleavage, TAMRA/BHQ2 fluorogenic DNA substrate; further: potency means the concentration at half of the fitted maximal effect; nearly all actives have a fitted effect of over 60% in size
Chain of Flap endonuclease 1 (Homo sapiens) (P39748 whole entry, looked up): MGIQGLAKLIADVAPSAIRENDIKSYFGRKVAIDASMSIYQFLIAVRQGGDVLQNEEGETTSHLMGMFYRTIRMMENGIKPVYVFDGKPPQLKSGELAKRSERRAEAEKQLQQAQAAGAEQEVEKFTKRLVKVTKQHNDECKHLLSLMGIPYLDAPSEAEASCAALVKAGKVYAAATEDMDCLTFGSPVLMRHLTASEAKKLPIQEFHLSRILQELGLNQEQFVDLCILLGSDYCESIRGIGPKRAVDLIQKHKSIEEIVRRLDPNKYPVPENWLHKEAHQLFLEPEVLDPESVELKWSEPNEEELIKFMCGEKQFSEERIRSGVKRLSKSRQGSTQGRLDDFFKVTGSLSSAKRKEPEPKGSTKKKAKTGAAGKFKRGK
How it was run: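 FEN1 at 10 nM was preincubated with compound for 15 min at room temperature, then 50 nM (final) double-flap DNA substrate was added. TAMRA fluorescence released from the BHQ-2-quenched flap was read at 0 and 15 min (ex 525/em 598 nm).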

[13] = target: Mitogen-activated protein kinase 10 (Mus musculus) (UniProt Q61831); test: JNK3 AlphaScreen Assay (AID 530; active means well fitted curve in either direction with a large enough effect, not every such curve was filed as active;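 further: kinase came from lysate of stimulated human HepG2 cells; signal reports phosphorylation of biotinylated GST-cJun 1-79 at Ser73 with 10 µM ATP; on the % scale 0 is the no-effect control and ±100 the full control effect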)
How it was run: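 Inhibitors reduce antibody binding to phosphorylated biotin-cJun, lowering AlphaScreen luminescence. Lysates from HepG2 cells pre-activated by IL-1beta plus TNF-alpha supplied JNK3; compounds were titrated.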

[14] = target: Cytochrome P450 3A4 (Homo sapiens) (UniProt P08684); test: qHTS Assay for Inhibitors and Substrates of Cytochrome P450 3A4 (AID 884); further: on the % scale 0 is the no-effect control and ±100 the full control effect; nearly all actives have a fitted effect of over 50% in size
How it was run: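 20 nM human CYP3A4 with 25 uM Luciferin-PPXE (at KM) in 200 mM KPO4, preincubated 10 min with compound; NADPH regeneration started a 60 min RT reaction. Luciferin detected by luminescence, normalized to 57 uM ketoconazole as full inhibition.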

[15] = AP1 Signaling Pathway (AID 357; active means well fitted curve in either direction with a large enough effect, not every such curve was filed as active;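 further: ME-180 reporter cells stimulated with EGF at its EC50 level; on the % scale 0 is the no-effect control and ±100 the full control effect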); details: ME-180 AP-1-bla reporter, EGF-induced, beta-lactamase ratio, 5 h; at 7.69 µM (top of the series) unless noted
How it was run: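 Cells are seeded overnight, exposed to compound titrations and an EC50 level of EGF for 5 hours at 37 °C, then loaded with CCF4 dye for 2.5 hours. Beta-lactamase activity under the AP-1 element is read as a blue/green ratio.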

[16] = Stat Signaling Pathway (AID 446; active means well fitted curve in either direction with a large enough effect, not every such curve was filed as active;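 further: ME-180 cervical cancer cells given 40 pM IL-6 alongside compound; SIE-controlled beta-lactamase reporter measured as 460/530 nm FRET emission ratio; on the % scale 0 is the no-effect control and ±100 the full control effect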)
How it was run: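 Screening format detects activators and inhibitors alike: ME-180 SIE-bla cells stimulated at 40 pM IL-6 for 5 hrs with compound, then dual-emission beta-lactamase read at 405 nm excitation.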

[17] = target: Glucocorticoid receptor (Homo sapiens) (UniProt P04150); test: GR-GFP Redistribution (AID 450;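 active means compounds whose dose series gives a full or clear partial fitted curve of increased nuclear translocation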; further: potency means the concentration at half of the fitted maximal effect); details: U2OS GR-GFP nuclear translocation, laser cytometry, 2 h
Chain of Glucocorticoid receptor (Homo sapiens) (P04150 whole entry, looked up): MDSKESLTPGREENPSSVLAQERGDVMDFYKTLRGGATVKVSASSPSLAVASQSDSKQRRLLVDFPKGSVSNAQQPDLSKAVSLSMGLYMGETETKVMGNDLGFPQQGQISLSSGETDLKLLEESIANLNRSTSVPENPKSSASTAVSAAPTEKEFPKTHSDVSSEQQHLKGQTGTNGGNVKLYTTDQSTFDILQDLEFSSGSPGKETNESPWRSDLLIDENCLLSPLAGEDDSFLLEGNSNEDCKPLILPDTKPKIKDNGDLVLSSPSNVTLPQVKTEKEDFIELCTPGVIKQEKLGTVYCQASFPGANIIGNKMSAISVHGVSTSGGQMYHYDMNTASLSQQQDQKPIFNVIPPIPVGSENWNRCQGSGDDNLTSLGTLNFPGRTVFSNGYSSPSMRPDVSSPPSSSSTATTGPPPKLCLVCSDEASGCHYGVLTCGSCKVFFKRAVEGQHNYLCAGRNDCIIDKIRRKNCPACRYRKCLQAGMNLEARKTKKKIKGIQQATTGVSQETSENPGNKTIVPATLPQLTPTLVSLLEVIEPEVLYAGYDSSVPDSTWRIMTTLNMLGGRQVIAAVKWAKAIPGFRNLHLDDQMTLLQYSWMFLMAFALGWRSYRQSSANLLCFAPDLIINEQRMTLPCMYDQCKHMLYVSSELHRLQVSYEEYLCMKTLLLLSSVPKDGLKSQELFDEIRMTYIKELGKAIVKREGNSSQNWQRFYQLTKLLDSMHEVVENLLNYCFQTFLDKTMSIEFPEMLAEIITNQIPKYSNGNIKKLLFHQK

CCOC(=O)c1c(C)[nH]c(C(=O)C(C)OC(=O)c2ccc(NC(=O)CC#N)cc2)c1C (stereo unspecified)
inactive: Potency [1] | Potency [2] | Potency [3] | Potency [4]

CN(CC(=O)Nc1ccc(F)cc1)C(=O)COc1ccc(C(=O)c2ccccc2)cc1
inactive: Potency [1] | Potency [2] | Potency [3] | Potency [4]

CC(C)CNC(=O)C1(C)CCCCCN1Cc1ccccc1-c1ccccc1 (stereo unspecified)
inactive: Potency [1] | Potency [2] | Potency [3] | Potency [4]

COc1cc2c(c(OC)c1OC)C(c1ccccc1C)CC(=O)O2 (stereo unspecified)
inactive: Potency [1] | Potency [2] | Potency [3] | Potency [4]

CCOC(=O)C1=C(C)NC(C)=C(C(=O)OCC)C1C(=O)OCC(=O)NCc1ccc(F)cc1
inactive: Potency [1] | Potency [2] | Potency [3] | Potency [4]

O=C(Nc1ccncc1)c1cc2ccccc2cc1O
inactive: Potency [1] | Potency [2] | Potency [3] | Potency [4]

O=C(NC1(O)C(=O)c2ccccc2C1=O)c1c(Cl)cccc1Cl
inactive: Potency [1] | Potency [2] | Potency [3]
active: Potency [5] 3.98 µM

COc1ccc(-c2nc(CCNS(=O)(=O)c3ccc4c(c3)OCCO4)cs2)cc1
inactive: Potency [1] | Potency [2] | Potency [3] | Potency [4]

CCOC(=O)C1=C(N)Oc2ccc3ccccc3c2C1c1ccc(O)cc1 (stereo unspecified)
inactive: Potency [1] | Potency [2] | Potency [3] | Potency [4]

O=C(O)C1Nc2c(Cl)cc(Cl)c(Cl)c2C2C=CCC12 (stereo unspecified)
inactive: Potency [1] | Potency [2] | Potency [3] | Potency [4]

Cc1ccc(C2CC(c3cccs3)=NN2C(=O)c2ccco2)o1 (stereo unspecified)
inactive: Potency [1] | activation [2] 1.82% [at 17.1 µM, percent relative to cAMP agonist control] | activity change, negative = inhibition [3] -15.2% [at 30.8 µM] | activation [4] 16.2% [at 30.8 µM]

Cc1cc(Br)c2c(c1)[C@](O)(c1cn(C)c3ccccc13)C(=O)N2C
inactive: Potency [1] | activation [2] 1.9% [at 17.1 µM, percent relative to cAMP agonist control] | activity change, negative = inhibition [3] -15.6% [at 30.8 µM] | activation [4] 24.7% [at 30.8 µM]

COc1cc(/C=C/[N+](=O)[O-])ccc1OCc1cccc(C(=O)O)c1
inactive: Potency [1] | Potency [2] | Potency [3] | Potency [4]
active: Potency [6] 79.4 µM

CCCCN(CCCC)C1=Nc2ccccc2N/C1=C(/C#N)C(=O)OCC
inactive: Potency [1] | Potency [2] | Potency [3] | Potency [4]

Nc1ccc2nc3c(=O)[nH]c(=S)[nH]c3nc2c1
inactive: outcome [7] | outcome [8] | Potency [3]
active: Potency [6] 39.8 µM | Potency [9] 18.3 µM | Potency [10] 16.3 µM | Potency [11] 33.6 µM | Potency [12] 67.5 µM | Potency [1] 79.4 µM | Potency [2] 100 µM | Potency [4] 44.7 µM

O=C(Cc1ccc(Br)c2ccccc12)N/N=C/c1ccccn1
inactive: Potency [1] | Potency [2] | Potency [3] | Potency [4]

CC1=C(C(=O)OCc2ccccc2)C(c2ccc(C(C)(C)C)cc2)NC(=O)N1CCCCCC(=O)O (stereo unspecified)
inactive: Potency [13] | Potency [14] | Potency [1] | Potency [2] | Potency [3] | Potency [4]

CCCCN(CCCC)Cc1cc(=O)oc2cc(OC)ccc12
inactive: Potency [1] | Potency [2] | Potency [3] | Potency [4]

O=C(N/N=C/c1ccoc1)c1cc(O)cc(O)c1
inactive: Potency [1] | Potency [2] | Potency [3] | Potency [4]

CCOc1cnc(-c2c(-c3ccccc3Cl)noc2C)o1
inactive: Potency [1] | Potency [2] | Potency [3] | Potency [4]

Cc1ccc(O)c(CNc2ccc(S(=O)(=O)Nc3nccs3)cc2)c1
inactive: Potency [1] | activation [2] -10.4% [at 17.1 µM, percent relative to cAMP agonist control] | activity change, negative = inhibition [3] 1.37% [at 30.8 µM] | activation [4] 19.2% [at 30.8 µM]

COc1ccc(-c2cc(N)n(S(=O)(=O)c3c(F)c(F)c(F)c(F)c3F)n2)cc1OC
active: Potency [5] 20 µM
inactive: Potency [1] | activation [2] 7.68% [at 17.1 µM, percent relative to cAMP agonist control] | activity change, negative = inhibition [3] 6.6% [at 30.8 µM]

CCCCCOC(=O)C1=C(C)Nc2nnnn2C1c1ccccc1Cl (stereo unspecified)
inactive: Potency [1] | activation [2] 12.2% [at 17.1 µM, percent relative to cAMP agonist control] | activity change, negative = inhibition [3] -14.1% [at 30.8 µM] | activation [4] 21.2% [at 30.8 µM]

CCOC(=O)[C@H](C)N1[C@H](C)[C@H](c2ccccc2)Oc2ccc(Cl)cc2S1(=O)=O
inactive: Potency [1] | activation [2] 3.08% [at 17.1 µM, percent relative to cAMP agonist control] | activity change, negative = inhibition [3] 6.25% [at 30.8 µM] | activation [4] 25.5% [at 30.8 µM]

O=[N+]([O-])c1ccc(C=NNc2ccc(S(=O)(=O)O)cc2)cc1
inactive: Potency [1] | activation [2] -6.29% [at 17.1 µM, percent relative to cAMP agonist control] | activity change, negative = inhibition [3] -18.7% [at 30.8 µM] | activation [4] 6.23% [at 30.8 µM]

COC(=O)C1CCN(c2nc3ccccc3nc2C(C#N)C(=O)NCCc2ccccc2)CC1 (stereo unspecified)
inactive: activity change, negative = inhibition [15] -19.5% [at 17.2 µM] | outcome [16] | Potency [17] > 20.6 µM | Potency [1] | Potency [2] | Potency [4]
